Screens from PubChem BioAssay.
CtBP-E1A blk: qHTS Assay for Inhibitors of the CtBP/E1A Interaction; 340,000 compounds, 0.49% hits; activity change, % (test concentration not listed); AID 651724, 2012; AlphaScreen GST-E1A/His-CtBP binding, 1536-well; active compounds read low; in the data active means activity change below about -65%; inconclusive means mostly about -30% to -63%; further: on the % scale 0 is the no-effect control and ±100 the full control effect
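Steps: dispense buffer (Tris pH 8.0, NaCl 300 mM, TCEP 1 mM, BSA, Tween 20); add 5X protein mix (GST-E1A, His-CtBP, 125 nM each); pin 23 nL compound; 2 h at 37 °C, dark; add 5X beads (50 ug/mL); 1 h; read.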
HP1b chromo inh: HTS for Inhibitors of HP1-beta Chromodomain Interactions with Methylated Histone Tails; Potency, µM (series often up to 114 µM), inactives show at the highest dose activity change, negative = inhibition, actives largely listed as inhibitors; AID 540317, 2011; Chromobox protein homolog 1 (Homo sapiens), P83916; AlphaScreen HP1-beta / biotin-H3K9me3 peptide binding; 390,000 compounds, 0.56% hits; further: potency means the concentration at half of the fitted maximal effect; nearly all actives have a fitted effect of over 70% in size
Target sequence (P83916 whole entry, looked up): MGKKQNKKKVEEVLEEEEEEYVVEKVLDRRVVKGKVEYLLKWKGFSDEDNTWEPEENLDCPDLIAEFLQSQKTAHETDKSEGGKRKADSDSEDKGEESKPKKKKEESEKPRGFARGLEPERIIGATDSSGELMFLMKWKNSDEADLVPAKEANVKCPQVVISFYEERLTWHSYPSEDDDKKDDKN
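AlphaScreen: HP1-beta (50 nM) preformed 30 min with biotin-H3(1-18)K9me3 peptide (50 nM) in PBS pH 7.4, 0.01% Tween-20. Compound added for 30 min at RT, then streptavidin donor/nickel chelate acceptor beads (10 ug/mL) for 30 min.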
G9a block: qHTS Assay for Inhibitors of Histone Lysine Methyltransferase G9a; Histone-lysine N-methyltransferase EHMT2 (Homo sapiens), Q96KQ7; G9a H3K9 monomethylation, AlphaScreen, 2 h; Potency, µM (highest dose often 102 µM), for inactives: at the top dose activity, negative = inhibition, actives largely listed as inhibitors; 350,000 compounds, 8.8% hits; further: potency means the concentration at half of the fitted maximal effect; on the % scale 0 is the no-effect control and ±100 the full control effect; nearly all actives have a fitted effect of over 75% in size
Target sequence (Q96KQ7 913-1193 limits assumed): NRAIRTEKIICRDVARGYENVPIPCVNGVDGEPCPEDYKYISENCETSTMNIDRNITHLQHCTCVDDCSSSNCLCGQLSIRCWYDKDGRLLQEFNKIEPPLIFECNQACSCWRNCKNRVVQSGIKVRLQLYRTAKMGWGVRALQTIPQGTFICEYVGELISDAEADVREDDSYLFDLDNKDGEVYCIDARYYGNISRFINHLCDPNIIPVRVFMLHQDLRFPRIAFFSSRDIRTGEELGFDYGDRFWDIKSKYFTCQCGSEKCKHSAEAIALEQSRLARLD
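Methyltransferase reactions run at room temperature for 2 h (20 nM enzyme, 500 nM biotin-H3K9 peptide, 20 uM SAM) after a 15 min compound preincubation; product detected by AlphaScreen beads and anti-H3K9me1 antibody.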
JMJD2A Tudor: qHTS Assay for Inhibitors of JMJD2A-Tudor Domain; Lysine-specific demethylase 4A (Homo sapiens), O75164; AlphaScreen JMJD2A-Tudor / H3K4me3 peptide binding; Potency, µM (series often up to 114 µM), for the others: at the highest dose activity change, negative = inhibition, actives largely listed as inhibitors; 390,000 compounds, 4.4% hits; AID 504339, 2011; further: potency means the concentration at half of the fitted maximal effect; on the % scale 0 is the no-effect control and ±100 the full control effect; nearly all actives have a fitted effect of over 50% in size
Six1-Eya2 blk: qHTS Assay for Inhibitors of the Six1/Eya2 Interaction; Homeobox protein SIX1 (Homo sapiens) + Protein phosphatase EYA2 (Homo sapiens), …; AlphaScreen GST-Six1/His-Eya2 binding, biochemical; active compounds read low; activity change, % (test concentration not listed); 360,000 compounds, 0.56% hits; AID 651725, 2012; in the data active means activity change below about -65%; inconclusive means mostly about -30% to -63%; further: on the % scale 0 is the no-effect control and ±100 the full control effect
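Six1/Eya2 binding was read as AlphaScreen signal after compounds were pinned into GST-Six1 plus His-tagged Eya2 (5X stock 250/500 nM) in pH 8.0 Tris/NaCl/TCEP buffer, beads added, then incubated 1 h, 37 C, dark.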
BAZ2B inh: qHTS Assay for Inhibitors of BAZ2B; AID 504333, 2011; AlphaScreen BAZ2B-H3K14Ac peptide displacement; Bromodomain adjacent to zinc finger domain protein 2B (Homo sapiens), Q9UIF8; 360,000 compounds, 4.4% hits; Potency, µM (series often up to 114 µM), without a hit: top-dose activity change, negative = inhibition, most hits filed as inhibitors; further: potency means the concentration at half of the fitted maximal effect; on the % scale 0 is the no-effect control and ±100 the full control effect; nearly all actives have a fitted effect of over 60% in size
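Compounds, titrated to a top concentration of 110 uM, were incubated 30 min at room temperature with preformed BAZ2B/acetyl-K14 H3 peptide complex (50 nM each). Proximity signal was measured by AlphaScreen after 20 min with beads.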
* marks the source's active call; other numbers are inactive results; ? = inconclusive; · = not tested or not shown; [ ] = another dose, or the depositor's remark. Sampled rows, rich in hits. Any-hit rate of the full collection: about 10%. Unless noted, the call rests on the fitted dose curve; in most records, active means well fitted inhibition curve with a large enough effect; inconclusive means small, poorly fitted or top-dose-only effect; inactive means no such curve, though single readings can be large or run the other way.

SMILES	CtBP-E1A blk	HP1b chromo inh	G9a block	JMJD2A Tudor	Six1-Eya2 blk	BAZ2B inh
CCNc1nc(NCC)nc(N/N=C/c2ccc([N+](=O)[O-])o2)n1	-85*	11%	1.8µM*	-27%	-83*	?
CCn1ncc(CNC(=O)CCCSc2nc(-c3ccco3)cc(C(F)(F)F)n2)c1C	-4	23%	16µM*	-6%	-1	-9%
COc1cccc(-c2nc(NC(C)(C)C)c3ccccc3n2)c1O	-9	-10%	?	?	-15	?
Cc1ccc(Nc2nc(N)nc(CSc3nnnn3-c3ccccc3)n2)cc1	1	130%	12%[12.7 µM]	89µM*	-3	?
CCOc1ccc(NC2c3ccccc3C(=O)N2Cc2ccc3c(c2)OCO3)cc1 (centres undefined)	?	?	35µM*	45µM*	-8	16µM*
Cc1ccccc1-c1n[nH]c(=S)n1Cc1ccccc1	-3	17%	·	?	4	-16%
CN(C)C(=O)COc1ccc(Br)cc1	18	7%	-8%[59 µM]	-21%	-1	7%
COc1ccc(OC)c(NC(=O)c2cc3c(=O)oc4ccccc4c3s2)c1	·	30%	2%[59 µM]	-12%	·	-2%
CC(OC(=O)CCc1nc2ccccc2[nH]c1=O)C(=O)c1ccccc1 (centres undefined)	7	30%	79µM*	5%	7	11%
Cc1ccc(S(=O)(=O)N2CCCCC2)cc1NC(=O)CCc1nc2ccccc2c(=O)[nH]1	-5	17%	3.2µM*	-20%	-10	-31%
Cc1c(C(=O)NCc2ccccc2Cl)sc2nc3n(c(=O)c12)CCC3	·	10%	-29%[59 µM]	-23%	·	-38%
O=C(Nc1ccccc1C(=O)OCc1cc(=O)n2ccsc2n1)c1ccc(Cl)cc1	·	29%	-27%[59 µM]	-8%	·	-12%
CC(=O)C1=C(O)C(=O)N(CC(=O)O)C1c1ccccc1Cl (centres undefined)	8	23%	50µM*	?	2	71µM*
O=C(N/N=C/c1ccc(-c2ccccc2[N+](=O)[O-])o1)c1cncc(Br)c1	-66*	?	32µM*	?	-78*	-37%
COc1ccc(-n2c(Cc3cccn3C)nnc2SCC(=O)Nc2ccc(C)cc2C)cc1	-5	-5%	45µM*	?	-12	?
O=C(CCN1CCN(c2ccccn2)CC1)Nc1ccc(F)cc1	0	23%	11%	12%	-5	5%
COc1ccc(NC(=O)COC(=O)c2cc3c(s2)CCC3)cc1	8	?	10%[12.7 µM]	?	-17	79µM*
CCCOc1ccc(OCCN2CCCC(C)C2)cc1 (centres undefined)	0	39%	14µM*	?	-6	56µM*
C[C@]1(OC(=O)/C=C/c2ccccc2)C[C@@H](O)[C@]2(O)C=CO[C@@H](O[C@@H]3O[C@H](CO)[C@@H](O)[C@H](O)[C@H]3O)[C@@H]21	-1	54%	18µM*	-8%	0	4%
Cc1ccccc1NC(=O)c1cnc2sc(N3CCCC3)nn2c1=O	·	-15%	8%[59 µM]	-11%	·	-6%
O=C(CNc1ccccc1Cl)c1ccc(Br)cc1	7	45%	79µM*	-10%	9	3%
CC1CCN(CC2CCN(C(=O)NCc3ccc(F)cc3)CC2)CC1	·	17%	5%[59 µM]	-9%	·	3%
CC1Cc2cc(S(=O)(=O)NCc3ccc(F)cc3)ccc2N1C(=O)C1CCC1 (centres undefined)	·	34%	-5%[59 µM]	-14%	·	1%
Cc1ccc(NC(=O)c2c(C)nc3sc(C(=O)Nc4ccc(F)cc4)c(N)c3c2-c2ccc(C)o2)c(C)c1	·	36%	11%[59 µM]	0%	·	-4%
Cn1c(=O)c2c(-c3ccc(Br)cc3)n(CCc3ccccc3)cc2n(C)c1=O	·	3%	?	?	·	?
SMILES	CtBP-E1A blk	HP1b chromo inh	G9a block	JMJD2A Tudor	Six1-Eya2 blk	BAZ2B inh
CCOC(=O)c1c(NC(=O)C2CCCO2)sc(C(N)=O)c1C (centres undefined)	-4	21%	?	-14%	1	-33%
COc1ccc(C)cc1Nc1n[n+](-c2ccccc2)c(-c2ccc(SC)cc2)s1	-5	-7%	45µM*	?	-4	56µM*
COc1ccc(C(=O)c2cc([N+](=O)[O-])ccc2N2CCCC2)cc1	6	?	?	-33%	-1	?
COc1ccc(N2CCN(C(c3ccc(F)cc3)c3sc4nc(-c5ccco5)nn4c3O)CC2)cc1 (centres undefined)	·	?	?	?	·	40µM*
COc1ccc(N2CCN(C(=O)C(=O)c3cn(CC(=O)N4CCOCC4)c4ccccc34)CC2)cc1	3	8%	·	-26%	4	-17%
CCN(Cc1ccccc1)c1ccc(/C=C(\C#N)c2ccccn2)cc1	0	188%	50µM*	114%	38	8%
COc1ccc(N2CCN(C(c3ccccc3F)c3sc4nc(-c5ccco5)nn4c3O)CC2)cc1 (centres undefined)	·	?	?	?	·	40µM*
Cc1ccc(C(=O)N2CCc3cc(CNC(=O)COc4ccccc4)ccc32)cc1	·	12%	-3%[59 µM]	-28%	·	-19%
COc1cc(OC)c(C(=O)Nc2ccc(S(=O)(=O)N3CCCCC3)cc2)cc1OC	-2	13%	1%[0.501 µM]	-14%	-8	7%
Cc1ccc(NC(=O)CSc2ccc(-c3cccs3)nn2)cc1Cl	·	-11%	-6%[59 µM]	-24%	·	-36%
CCOC(=O)c1c(C)[nH]c(N=Nc2ccc(OC)cc2)c1C	?	?	28µM*	56µM*	-24	40µM*
CCOC(=O)c1coc(CNC(=O)c2c(C)oc3c2CCCC3)c1	-5	-1%	56µM*	-27%	2	?
CCOC(=O)c1c(S(=O)(=O)NCC(=O)N(C)c2ccc(C)cc2)c(C)n(C)c1C	·	24%	-22%[59 µM]	-16%	·	?
O=S(=O)(c1ccccc1)N1CCN(Cc2c(O)ccc3ccccc23)CC1	-6	22%	·	-13%	-9	·
COC(=O)CSc1nnc(-c2cccc(O)c2)o1	·	32%[57 µM]	-5%[59 µM]	-18%	·	1%
C=CCn1c(C)cc(/C([O-])=C(/C(=S)Nc2ccc(OC(F)F)cc2)[n+]2ccc(N(C)C)cc2)c1C	-10	?	40µM*	?	2	45µM*
COc1ccc(/C(C)=N\Nc2nc(-c3ccccc3)cc(=O)[nH]2)cc1	-2	23%	8.9µM*	?	2	11%
c1ccc(CNc2nc3ccccc3n3cnnc23)nc1	-2	27%	45µM*	-13%	2	-10%
O=C(N/N=C/c1ccc(Cl)cc1Cl)c1ccc2nc[nH]c2c1	·	26%	71µM*	7%	-8	-33%
O=C(NCCNCc1ccccc1)c1ccco1	-7	-11%[57 µM]	·	25µM*	13	·
